Screens from PubChem BioAssay.
An excerpt weighted towards active compounds, which were near 19% of everything screened.
SW480 rerep = A quantitative high throughput screen for small molecules that induce DNA re-replication in SW480 colon adenocarcinoma cells. 340,000 compounds, 1.8% hits. SW480 DNA re-replication, Hoechst DNA content imaging, 48 h. AID 624297, 2012. Potency, µM (series often up to 46.1 µM), for inactives: top-dose re-replication activation, actives largely listed as activators; also: potency is read from the fitted curve at half-maximal effect; % of control where 0% means no effect; nearly all actives have a fitted effect of over 55% in size
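Compounds, transferred as 23 nL by pin tool, were incubated with cells for 48 hr; DNA content per nucleus was then quantified by Hoechst staining and fluorescence plate imaging.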
IL-1B inflam inh = qHTS for Inhibitors of Inflammasome Signaling: IL-1-beta AlphaLISA Primary Screen; THP-1 LPS/ATP IL-1B secretion, AlphaLISA, 16 h; active compounds read low; 360,000 compounds, 4.7% hits; activity change, % at 57.5 µM; AID 743279, 2014; in the data active = activity change below about -50%; inconclusive = mostly about -30% to -49%; also: % is scaled to controls: 0 for no effect and ±100 for the full control effect
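Secreted IL-1B measured by AlphaLISA bead assay after 16 h compound exposure of THP-1 cells; compounds (final up to 57.5 uM) added 1 h before LPS (250 ng/mL) and ATP (1.25 mM) stimulation; lower signal means less secretion.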
TDP1 cell CPT = qHTS for Inhibitors of human tyrosyl-DNA phosphodiesterase 1 (TDP1): qHTS in cells in presence of CPT | chicken DT40 Tdp1-/-;hTDP1 cells + 20 nM CPT, ATP luminescence, 48 h | Potency, µM (titrated, usually from 46.2 µM), inactives show top-dose activity change, negative = growth inhibition, actives largely listed as inhibitors | 420,000 compounds, 12% hits | AID 686979, 2013; also: potency is read from the fitted curve at half-maximal effect; % is scaled to controls: 0 for no effect and ±100 for the full control effect; nearly all actives have a fitted effect of over 55% in size
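Cell growth measured by CellTiter-Glo luminescence after a minimum 48 h, 37 C compound exposure with 20 nM CPT in Tdp1-knockout DT40 cells stably expressing hTDP1, seeded 400/well; qHTS titration format.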
Chronic BCR inh = qHTS Assay to Find Inhibitors of Chronic Active B-Cell Receptor Signaling; ABC-DLBCL IkBa-CBG/CBR reporter, luminescence ratio, 4 h; Potency, µM (titrated, usually from 46.1 µM), for inactives: at the top dose activity change, negative = inhibition, actives largely listed as inhibitors; 340,000 compounds, 0.05% hits; active = well fitted inhibition curve with a large enough effect in the signal ratio, with a control signal flat, not every such curve was filed as active; inconclusive = small, poorly fitted or top-dose-only effect, or effect the other way, or a change in a side signal; the % refers to the signal ratio;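 also: potency is read from the fitted curve at half-maximal effect; plate controls were basal doxycycline-induced cells for no effect and cells given 10 µM MG132 for full effect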
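TMD8 human ABC-DLBCL cells with doxycycline-inducible IκBα–green luciferase fusion and unfused red luciferase, in 0.5% FBS medium; compounds up to 46 uM, 4 h at 37C. Green/red luminescence ratio, filter-overlap corrected, fitted to concentration-response curves.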
TDP1 cell noCPT = qHTS for Inhibitors of human tyrosyl-DNA phosphodiesterase 1 (TDP1): qHTS in cells in absence of CPT | DT40 Tdp1-/- hTDP1 cells, no CPT, ATP luminescence, 48 h | Potency, µM (series often up to 46.2 µM), without a hit: top-dose activity change, negative = growth inhibition, hits mostly inhibitors | 420,000 compounds, 15% hits; also: potency is read from the fitted curve at half-maximal effect; % is scaled to controls: 0 for no effect and ±100 for the full control effect; nearly all actives have a fitted effect of over 55% in size
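Luminescent ATP content (CellTiter-Glo) served as the growth readout. Knockout chicken DT40 cells expressing human TDP1 were exposed to compounds without camptothecin for a minimum 48 hr at 37 °C.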
MCF10A rerep = A quantitative high throughput screen for small molecules that induce DNA re-replication in MCF 10a normal breast cells; 350,000 compounds, 2.9% hits; MCF 10A DNA re-replication, Hoechst nuclear intensity, 48 h; Potency, µM (doses to about 46.1 µM), inactives show at the highest dose activity, positive = re-replication, usual class: activators; also: potency is read from the fitted curve at half-maximal effect; % of control where 0% means no effect; nearly all actives have a fitted effect of over 50% in size
* hit, by the source's call; [ ] = another dose, or the depositor's remark. Unless noted, calls follow the shape of the dose curve; as a rule, active = well fitted curve in the direction sought with a large enough effect; inconclusive = small, poorly fitted or top-dose-only effect, or another doubt; inactive = no such curve, though single readings can be large; an effect the other way counts as inactive or inconclusive.

Results for CCN1CCCC1CNCc1cccc(OC)c1OCc1ccccc1F (configuration not stated) ?
SW480 rerep: -4%; IL-1B inflam inh: -6; TDP1 cell CPT: -19%; Chronic BCR inh: 2%; TDP1 cell noCPT: -7%; MCF10A rerep: -5%

Results for CC(C)CCNC(=O)Nc1ccc2c(c1)N(Cc1ccccc1)C(=O)c1ccccc1S2 ?
TDP1 cell CPT: 18µM*; TDP1 cell noCPT: inconclusive

How did CC(C)CN1CCCC2(CCN(C(=O)c3ccco3)CC2)C1 do in these assays?
TDP1 cell CPT: 10%; TDP1 cell noCPT: -4%

What do the screens show for `CCc1ccc(C2=CC(c3cc(Br)ccc3F)n3ncnc3N2)cc1` (configuration not stated)?
SW480 rerep: inconclusive; IL-1B inflam inh: inconclusive; TDP1 cell CPT: 23µM*; Chronic BCR inh: inconclusive; TDP1 cell noCPT: 18µM*; MCF10A rerep: 17%

How did CCN1CCN(c2cc(C)c3cc(NC(=O)c4cccc(Cl)c4)ccc3n2)CC1 do in these assays?
TDP1 cell CPT: 15µM*; TDP1 cell noCPT: 6.5µM*

What do the screens show for `Cc1cc(C)c(/C=N/NC(=O)c2nnn(-c3nonc3N)c2CN2CCC(C)CC2)c(C)c1`?
SW480 rerep: inconclusive; IL-1B inflam inh: -14; TDP1 cell CPT: inconclusive; Chronic BCR inh: inconclusive; TDP1 cell noCPT: 21µM*; MCF10A rerep: inconclusive

How did Cn1c(/C=C/c2ccc([N+](=O)[O-])o2)nc2ccccc2c1=O do in these assays?
SW480 rerep: 1.8µM*; IL-1B inflam inh: -98*; TDP1 cell CPT: 0.26µM*; Chronic BCR inh: 0%; TDP1 cell noCPT: 0.26µM*; MCF10A rerep: 5.2µM*

How did CC1(C(=O)Nc2cccnc2)Cc2c(-c3cccc(C(F)(F)F)c3)ccnc2O1 (configuration not stated) do in these assays?
IL-1B inflam inh: -4; TDP1 cell CPT: 16µM*; TDP1 cell noCPT: 23µM*

Results for CC(C)CN1CCC(=O)N(CCOc2ccccc2)CC1 ?
SW480 rerep: -5%; IL-1B inflam inh: 9; TDP1 cell CPT: -1%; Chronic BCR inh: 1%; TDP1 cell noCPT: 0%; MCF10A rerep: -9%

How did CCCn1c(-c2ccc(S(=O)(=O)N3CCOCC3)cc2)csc1=Nc1ccc(OCC)cc1 do in these assays?
TDP1 cell CPT: 4.1µM*; TDP1 cell noCPT: 2.9µM*

Results for Cc1ccc(-c2cc(C(=O)N/N=C/c3ccc(Cl)cc3)n[nH]2)o1 ?
SW480 rerep: -12%; IL-1B inflam inh: 0; TDP1 cell CPT: inconclusive; Chronic BCR inh: -15%; TDP1 cell noCPT: inconclusive; MCF10A rerep: 26%

What do the screens show for `COc1ccccc1C(=O)N1CCC(c2noc(-c3ccc(S(=O)(=O)N4CCCC4)cc3)n2)CC1`?
TDP1 cell CPT: 23µM*; TDP1 cell noCPT: 16µM*

What do the screens show for `Cc1ccc(Cc2c(-c3ccc(C#N)cc3)nc3ccc(Br)cn23)cc1`?
IL-1B inflam inh: -9; TDP1 cell CPT: 21µM*; TDP1 cell noCPT: inconclusive

Results for COC(=O)c1ccc(C(=O)NC(=S)Nc2nc3c(s2)CCCC3)cc1 ?
SW480 rerep: 11%; IL-1B inflam inh: 29; TDP1 cell CPT: inconclusive; Chronic BCR inh: inconclusive; TDP1 cell noCPT: 16µM*; MCF10A rerep: inconclusive

What do the screens show for `Cc1cc(C)cc(CN2C(=O)NC3(CCCCCC3)C2=O)c1`?
SW480 rerep: 2%; IL-1B inflam inh: 32; TDP1 cell CPT: 8%; Chronic BCR inh: -1%; TDP1 cell noCPT: -13%; MCF10A rerep: inconclusive

How did Cc1cccc(C)c1NC(=O)c1ccc2sc([C@@H]3O[C@H](CO)[C@H](O)[C@H](O)[C@H]3O)nc2c1 do in these assays?
IL-1B inflam inh: -20; TDP1 cell CPT: -11%; TDP1 cell noCPT: 5%

What do the screens show for `O=C(N/N=C/c1ccc(F)cc1)c1sccc1OCc1ccc(F)cc1`?
SW480 rerep: 9.2µM*; IL-1B inflam inh: 46; TDP1 cell CPT: 16µM*; Chronic BCR inh: -17%; TDP1 cell noCPT: 18µM*; MCF10A rerep: 7.3µM*

How did CC1(C)Cc2cccc(OCC(=O)NCCOc3ccccc3)c2O1 do in these assays?
SW480 rerep: -16%; IL-1B inflam inh: 8; TDP1 cell CPT: inconclusive; Chronic BCR inh: 7%; TDP1 cell noCPT: inconclusive; MCF10A rerep: 1%

Results for COc1ccc2[nH]c(=O)c(CNC3CCCCC3)cc2c1 ?
SW480 rerep: -3%[9.22 µM]; IL-1B inflam inh: -13; TDP1 cell CPT: -26%; Chronic BCR inh: 12%; TDP1 cell noCPT: -21%; MCF10A rerep: 3%

How did COc1cc(Cl)c(C)cc1Nc1nc2ccccc2c2nnc(C)n12 do in these assays?
TDP1 cell CPT: 0%; TDP1 cell noCPT: -15%

How did COc1cccc(C(=O)OCC(=O)NCCC2=CCCCC2)c1 do in these assays?
SW480 rerep: 2%; IL-1B inflam inh: 16; TDP1 cell CPT: -16%; Chronic BCR inh: -1%; TDP1 cell noCPT: -10%; MCF10A rerep: 2%

What do the screens show for `Cc1cc(NC(=O)CCCN2C(=O)c3cccnc3C2=O)no1`?
SW480 rerep: 10%; IL-1B inflam inh: 58; TDP1 cell CPT: 21µM*; Chronic BCR inh: -1%; TDP1 cell noCPT: 26µM*; MCF10A rerep: -4%
